Z-score and composite z-score data for five compounds are collected here from PubChem BioAssay.

Each structure is given as a SMILES string. Activity calls are given as the source filed them.

Test [1] in a line: compound effects on lung adenocarcinoma cell viability – A549, calcein-AM fluorescence, 48 h, basal, profiling panel (AID 1162). Further: test concentration not given here. Particulars: higher = more signal.
Test [2] can be described thus: compound effects on differentiated 3T3-L1 adipocyte viability – cell-based, 3T3-L1 adipocytes, calcein-AM fluorescence, 48 h, basal, profiling panel (AID 1163). Further: test concentration not given here. Particulars: 3T3-L1 adipocytes viability, higher = more signal.
The nature of test [3]: compound effects on hepatocellular carcinoma cell viability – HepG2, calcein-AM fluorescence, 48 h, basal, profiling panel (AID 1164). Further: test concentration not given here. Particulars: higher = more signal.
The nature of test [4]: compound effects on multiple myeloma cell viability – MM1S, calcein-AM fluorescence, 48 h, basal, profiling panel (AID 1165).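 Further: viability of MM1S multiple myeloma cells under basal unstimulated conditions; test concentration not given here.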 Particulars: higher = more signal.
Test [5] can be described thus: calcein-AM signal in unstimulated myeloma cells – cell-based, calcein-AM fluorescence, 48 h, PK04 Diversity Set, profiling panel (AID 1166).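 Further: cells grown under basal conditions without added stimulus; test concentration not given here.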 Particulars: RPMI8226 myeloma viability, higher = more signal.
The nature of test [6]: JC-1 mitochondrial signal, unstimulated HepG2 cells – cell-based, JC-1 fluorescence, 24 h, 100 nL compound, profiling panel (AID 1167). Further: test concentration not given here. Particulars: HepG2 mitochondrial potential, higher = more signal.
A short description of test [7]: JC-1 mitochondrial signal, unstimulated adipocytes – cell-based, JC-1 fluorescence, 3T3-L1 adipocytes, 24 h, 100 nL compound, profiling panel (AID 1168). Further: test concentration not given here. Particulars: JC-1 mitochondrial fluorescence, higher = more signal, called active from +8 up or from −8 down.
A short description of test [8]: JC-1 mitochondrial signal, unstimulated myeloma cells – cell-based, JC-1 fluorescence, RPMI8226, 24 h, 100 nL compound, profiling panel (AID 1169). Further: test concentration not given here. Particulars: JC-1 mitochondrial potential fluorescence, higher = more signal.
Test [9] in a line: JC-1 mitochondrial signal, unstimulated MM1S myeloma – cell-based, JC-1 fluorescence, 24 h, 100 nL compound, profiling panel (AID 1170). Further: test concentration not given here. Particulars: MM1S mitochondrial potential, higher = more signal.
The nature of test [10]: resazurin metabolic signal in A549 cells – cell-based, resazurin fluorescence, 24 h, PK04 Diversity Set, profiling panel (AID 1171). Further: test concentration not given here. Particulars: A549 viability, higher = more signal, called active from +8 up or from −8 down.
Test [11] in a line: resazurin metabolic signal in HepG2 cells – cell-based, resazurin fluorescence, 24 h, PK04 Diversity Set, profiling panel (AID 1172). Further: test concentration not given here. Particulars: HepG2 viability, higher = more signal. (Alamar Blue is a resazurin reagent that responds to reducing activity.)
Test [12] is described as follows: budding yeast growth changes without added modifier – OD600, strain BY4716, 24 h, basal condition, primary screen (AID 1173). Particulars: S. cerevisiae BY4716 growth, OD600, 24 h; higher = more signal, called active from +8 up or from −8 down.
The nature of test [13]: viability profiling in MM1S myeloma cells – cell-based, resazurin fluorescence, basal, 24 h, PK04 Diversity Set, profiling panel (AID 1174). Further: test concentration not given here. Particulars: higher = more signal, called active from +8 up or from −8 down.
Test [14] deals with Dihydroorotate dehydrogenase (quinone), mitochondrial (Plasmodium falciparum (isolate 3D7)) (UniProt Q08210). Description: inhibition of P. falciparum DHODH – biochemical, C-terminal His tag, absorbance 600 nm, primary screen (AID 1175).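 Further: recombinant parasite enzyme with a five histidine tag at its C terminus; test concentration not given here.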 Particulars: PfDHODH enzyme, DCIP absorbance 600 nm; higher = more signal, called active from +8 up or from −8 down.
Test [15] in a line: growth modulation of vineyard yeast isolate – strain RM11-1a, OD600, basal, 24 h, primary screen (AID 1177).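 Further: cultures grown under basal conditions with no added stressor; test concentration not given here.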 Particulars: S. cerevisiae RM11-1a growth, OD600, 24 h; higher = more signal, called active from +8 up or from −8 down.
Test [16] in a line: growth of efflux-deficient E. coli DRC39 – strain DRC39, OD650, 24 h, E. coli filamentation inducers, primary screen (AID 1178).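 Further: growth measured as culture turbidity by optical density at 650 nm; test concentration not given here.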 Particulars: E. coli DRC39 acrAB, higher = more signal, called active from +8 up or from −8 down.
Test [17] can be described thus: growth of efflux-deficient E. coli DRC39 – strain DRC39, OD650, 48 h, E. coli filamentation inducers, primary screen (AID 1179).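 Further: screen aims at cell division blockers that make cells filament.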 Particulars: E. coli DRC39 delta-acrAB growth, higher = more signal, called active from +8 up or from −8 down.
Test [18] is described as follows: viability profiling in RPMI8226 myeloma cells – cell-based, resazurin fluorescence, basal, 24 h, PK04 Diversity Set, profiling panel (AID 1180).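 Further: RPMI8826 multiple myeloma cell line at 5000 cells per well; test concentration not given here.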 Particulars: higher = more signal.
Test [19] deals with E3 ubiquitin-protein ligase XIAP (Homo sapiens) (UniProt P98170). Description: small molecules binding XIAP protein – biophysical, small-molecule microarray, fluorescence 635 nm, primary screen (AID 1181).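 Further: score merges 667 nm emission and signal to noise over triplicate slides.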 Particulars: higher = more signal.
Sequence of E3 ubiquitin-protein ligase XIAP (Homo sapiens) (P98170 whole entry, looked up): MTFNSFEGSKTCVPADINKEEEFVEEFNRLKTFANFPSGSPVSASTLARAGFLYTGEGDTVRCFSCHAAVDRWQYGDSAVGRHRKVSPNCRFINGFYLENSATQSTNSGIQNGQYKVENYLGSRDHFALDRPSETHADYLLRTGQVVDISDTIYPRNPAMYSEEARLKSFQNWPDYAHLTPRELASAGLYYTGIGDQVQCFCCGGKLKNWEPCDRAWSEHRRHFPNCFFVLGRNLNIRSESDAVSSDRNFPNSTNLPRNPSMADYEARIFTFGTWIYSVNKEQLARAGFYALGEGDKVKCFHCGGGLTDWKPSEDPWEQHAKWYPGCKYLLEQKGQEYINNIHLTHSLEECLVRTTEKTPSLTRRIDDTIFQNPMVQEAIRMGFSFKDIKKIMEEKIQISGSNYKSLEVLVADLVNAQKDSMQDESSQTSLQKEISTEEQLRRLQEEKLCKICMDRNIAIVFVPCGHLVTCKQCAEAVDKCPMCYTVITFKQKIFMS

Sequence of Dihydroorotate dehydrogenase (quinone), mitochondrial (Plasmodium falciparum (isolate 3D7)) (Q08210 whole entry, looked up): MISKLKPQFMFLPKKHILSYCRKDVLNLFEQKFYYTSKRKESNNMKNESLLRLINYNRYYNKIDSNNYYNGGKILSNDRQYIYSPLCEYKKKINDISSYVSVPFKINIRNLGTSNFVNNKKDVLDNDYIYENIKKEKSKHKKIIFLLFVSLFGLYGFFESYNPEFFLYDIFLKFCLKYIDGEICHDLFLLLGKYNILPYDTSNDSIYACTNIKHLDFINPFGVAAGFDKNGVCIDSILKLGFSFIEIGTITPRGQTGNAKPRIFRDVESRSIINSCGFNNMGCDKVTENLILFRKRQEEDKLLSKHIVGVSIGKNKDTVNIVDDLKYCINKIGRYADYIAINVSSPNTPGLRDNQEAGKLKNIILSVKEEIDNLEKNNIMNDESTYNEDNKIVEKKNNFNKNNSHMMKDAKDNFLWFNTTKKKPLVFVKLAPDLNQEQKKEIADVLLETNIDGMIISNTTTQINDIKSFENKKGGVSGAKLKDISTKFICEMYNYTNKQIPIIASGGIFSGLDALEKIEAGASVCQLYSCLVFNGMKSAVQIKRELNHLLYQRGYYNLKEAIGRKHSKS

Consider `CO[C@@H]1COC(=O)[C@H](C)NC(=O)CC=C[C@@H](C)[C@H](NS(=O)(=O)c2ccc(C)cc2)COC(=O)CC=C[C@@H]1C`, for which the z-score in [1] is 0.286; in test [2] it was 0.624; in test [3] it was 0.129; in test [4] it was 0.287; in [5] it was -0.0803; in test [6], 0.596. Also, the z-score in [7] is 0.523 (inactive); in [8], -0.296; in test [9], 0.203; in [10] it was 0.589 (inactive); in [11] it was 0.825; in [12], -0.364 (inactive). The z-score in test [13] is 0.507 (inactive); in test [15] it was 0.655 (inactive); in test [16] it was 0.798 (inactive); in test [17], 0.547 (inactive); in test [18], 0.271. Moreover, the results for the composite z-score in test [14] and in test [19] were 0.605 (inactive) and -0.0835, respectively.

Take `C[N+](C)(C)CCCCNC(=O)[C@@H]1C[C@@H]2C(=O)N3CCC[C@H]3C(=O)N2[C@@H]1c1cccc(OCCO)c1`: the z-score in [1] was 0.668; in [2], 1.05; in [3] it was -0.954; in [4] it was -0.732; in test [5], -0.179; in test [6], 0.428. Moreover, the z-score was 0.971 (inactive) in test [7]; 0.252 in [8]; 0.791 in [9]; -0.141 (inactive) in test [10]; 0.0931 in [11]; 0.0521 (inactive) in test [12]. The z-score in test [13] was 0.982 (inactive); in [15], -1.27 (inactive); in [16], 0.497 (inactive); in [17], 0.0567 (inactive); in [18], 0.947. Further, the composite z-score was -31.2 (active) in test [14] and -0.0619 in test [19].

On to `COC(=O)C1=C(C)N(Cc2ccccc2)c2c(C(=O)OC)c(C(=O)OC)c(C(=O)OC)c(=O)n2[C@@H]1c1ccccc1`, for which the z-score in test [1] was 0.943; in test [2], 0.338; in test [3] it was 0.244; in test [4], 0.24; in test [5], 0.327; in test [6], 1.12. The z-score is 0.633 (inactive) in test [7]; -0.281 in test [8]; -0.0899 in test [9]; 0.524 (inactive) in test [10]; 1.23 in test [11]; -1.71 (inactive) in test [12]. The z-score in test [13] is -0.364 (inactive); in test [15] it was -1.05 (inactive); in [16], -0.0311 (inactive); in [17] it was 0.0198 (inactive); in test [18], 0.512. Further, the composite z-score was 0.295 (inactive) in test [14] and -0.0841 in test [19].

`COCCOC(=O)N1C(=O)[C@@]2(c3cc(C#CCC(C(=O)OC)C(=O)OC)ccc31)[C@H](C(=O)N1CCN(c3ncccn3)CC1)[C@H]1C(=O)O[C@H](c3ccccc3)[C@H](c3ccccc3)N1[C@@H]2c1ccc(O)cc1`: the z-score in test [1] was 1.65; in [2], -0.287; in [3] it was 2.17; in test [4], 0.613; in [5] it was -0.188; in test [6], 0.88. For the same compound, the z-score in [7] was 2.64 (inactive); in test [8] it was -0.203; in [9], -0.0423; in test [10], 0.0359 (inactive); in [11] it was 0.203; in test [12], -0.746 (inactive). Further, the z-score in test [13] is 0.805 (inactive); in test [15], 0.164 (inactive); in test [16] it was 0.535 (inactive); in test [17], 1.31 (inactive); in test [18] it was 0.821. The values for the composite z-score in test [14] and in test [19] were -1.06 (inactive) and -0.0749, respectively.

For `COc1ccc([Si](C)(C)[C@H]2[C@H](CCO)O[C@@]3(C(=O)N(Cc4ccccc4)c4ccc(N5C(=O)c6cccc7cccc5c67)cc43)[C@@H]2C)cc1`, the z-score is 0.318 in test [1]; 0.535 in test [2]; -2.11 in test [3]; -1.02 in test [4]; -3.03 in [5]; 1.63 in [6]. In addition, the z-score in test [7] is 2.08 (inactive); in [8], -0.815; in test [9], -0.923; in test [10], -1.46 (inactive); in test [11] it was 0.175; in test [12] it was 0.432 (inactive). Besides, the z-score is -2.33 (inactive) in test [13]; 4.08 (inactive) in [15]; 2.4 (inactive) in test [16]; 2.17 (inactive) in test [17]; -2.04 in test [18]. Also, the composite z-score in [14] is 0.386 (inactive); in [19] it was -0.0473.
